{"source": "PubChem BioAssay (EPA / NIEHS)", "note": "Records with an inconclusive call do not appear. The source made the active and inactive calls. Rule for the calls: active = hit-call score of the fitted dose curve at least 0.9, where 1 is the maximum; inconclusive = response in the unintended direction; inactive = score below 0.9.", "data": [{"target": "human Tyrosine Protein Kinase Receptor Tie-2 (Tie2), TEK (gene 7010) (UniProt Q02763)", "sequence (Q02763 whole entry, looked up)": "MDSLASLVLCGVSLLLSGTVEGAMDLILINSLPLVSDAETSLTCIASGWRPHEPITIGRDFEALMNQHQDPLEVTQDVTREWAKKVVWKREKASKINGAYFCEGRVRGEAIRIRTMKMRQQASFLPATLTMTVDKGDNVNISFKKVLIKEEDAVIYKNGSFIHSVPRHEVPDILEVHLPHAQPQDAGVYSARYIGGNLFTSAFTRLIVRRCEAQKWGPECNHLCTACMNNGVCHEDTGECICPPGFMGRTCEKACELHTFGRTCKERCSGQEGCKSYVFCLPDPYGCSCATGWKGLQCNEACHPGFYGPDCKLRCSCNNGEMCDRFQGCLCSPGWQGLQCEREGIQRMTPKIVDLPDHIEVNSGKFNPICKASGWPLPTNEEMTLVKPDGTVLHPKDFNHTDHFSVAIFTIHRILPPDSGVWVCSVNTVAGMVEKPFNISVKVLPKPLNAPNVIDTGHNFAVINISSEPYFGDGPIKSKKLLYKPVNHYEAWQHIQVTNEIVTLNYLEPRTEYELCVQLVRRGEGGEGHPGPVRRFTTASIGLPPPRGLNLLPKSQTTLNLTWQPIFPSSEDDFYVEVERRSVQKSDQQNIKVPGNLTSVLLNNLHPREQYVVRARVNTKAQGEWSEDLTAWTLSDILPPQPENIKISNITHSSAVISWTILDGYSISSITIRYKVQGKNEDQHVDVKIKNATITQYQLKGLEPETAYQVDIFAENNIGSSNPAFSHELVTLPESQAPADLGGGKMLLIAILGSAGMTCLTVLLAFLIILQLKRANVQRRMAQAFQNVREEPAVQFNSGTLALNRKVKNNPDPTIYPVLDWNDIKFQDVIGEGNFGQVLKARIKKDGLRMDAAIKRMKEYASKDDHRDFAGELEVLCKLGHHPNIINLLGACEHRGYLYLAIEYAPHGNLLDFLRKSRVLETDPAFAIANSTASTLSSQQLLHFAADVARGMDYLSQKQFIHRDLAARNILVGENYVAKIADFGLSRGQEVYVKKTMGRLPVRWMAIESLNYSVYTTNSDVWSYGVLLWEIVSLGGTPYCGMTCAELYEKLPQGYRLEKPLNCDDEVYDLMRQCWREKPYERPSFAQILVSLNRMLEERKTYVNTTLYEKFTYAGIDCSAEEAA", "test": "NVS_ENZ_hTie2: NovaScreen (NVS) Enzymatic Assay for human Tyrosine Protein Kinase Receptor Tie-2 (Tie2) (AID 2283225)", "procedure": "NVS_ENZ_hTie2 is a biochemical, single-readout assay that uses extracted gene-proteins in a cell-free assay. Measurements were taken 1 hour after chemical dosing in a 384-well plate.NVS_ENZ_hTie2 is one of one assay component(s) measured or calculated from the NVS_ENZ_hTie2 assay. It is designed to make measurements of enzyme activity, a form of enzyme reporter, as detected with fluorescence intensity signals by Fluorescence and electrophoretic mobility shift technology.Data from the assay component NVS_ENZ_hTie2 was analyzed into 1 assay endpoint. This assay endpoint, NVS_ENZ_hTie2, was analyzed in the positive analysis fitting direction relative to DMSO as the negative control and baseline of activity. Using a type of enzyme reporter, loss-of-signal activity can be used to understand changes in the enzymatic activity as they relate to the gene TEK. Furthermore, this assay endpoint can be referred to as a primary readout, because this assay has produced multiple assay endpoints where this one serves a enzymatic activity function. To generalize the intended target to other relatable targets, this assay endpoint is annotated to the kinase intended target family, where the subfamily is receptor tyrosine kinase.\nBinding assays used specific radioligands (tritiated, iodinated) with non-radioactive competitive displacement ligands in agonist or antagonist protocols (as indicated) and various reference compounds and inhibitors to titrate specific binding to receptors and transporters. Most enzyme assays (CYPs, kinases, phosphatases, proteases, HDACs) used recombinant protein and specific substrates (fluorescence mostly, some colorimetric and radioactive) and inhibitors, followed by a biochemical separation of substrate and product. All assays for the biochemical HTS were initially run in duplicate at a single concentration (10 uM for CYP450 assays and 25 uM for all others). Assay-chemical combinations meeting a pre-defined threshold (e.g., 30% inhibition and other criteria defined below) were then run in singleton concentration-response format with maximum concentration of 20 uM for CYPs and 50 uM for all others. Each assay was run with positive and negative controls, and concurrent controls on every plate. The follow-up (secondary) screen tested active chemical-pairs in concentration series, as well as a few additional assays not tested in the primary screen, some selected negative inactives, and several cases re-run in the concentration series for confirmatory purposes.", "values": [{"compound": "Nc1c(Cl)c(Cl)nc(C(=O)O)c1Cl", "outcome": "inactive"}, {"compound": "CC(C)C1(C)N=C(c2ncccc2C(=O)O)NC1=O", "note": "(configuration not stated)", "outcome": "inactive"}, {"compound": "Nc1cnn(-c2ccccc2)c(=O)c1Cl", "outcome": "inactive"}, {"compound": "CC1(C)C(C=C(Cl)Cl)C1C(=O)OC(C#N)c1cccc(Oc2ccccc2)c1", "note": "(configuration not stated)", "outcome": "inactive"}, {"compound": "OC(c1ccc(Cl)cc1)(c1ccc(Cl)cc1)C(Cl)(Cl)Cl", "outcome": "inactive"}]}, {"target": "rabbit Imidazoline 2 Central (I2C), CKB (gene 100009085) (UniProt P00567)", "sequence (P00567 whole entry, looked up)": "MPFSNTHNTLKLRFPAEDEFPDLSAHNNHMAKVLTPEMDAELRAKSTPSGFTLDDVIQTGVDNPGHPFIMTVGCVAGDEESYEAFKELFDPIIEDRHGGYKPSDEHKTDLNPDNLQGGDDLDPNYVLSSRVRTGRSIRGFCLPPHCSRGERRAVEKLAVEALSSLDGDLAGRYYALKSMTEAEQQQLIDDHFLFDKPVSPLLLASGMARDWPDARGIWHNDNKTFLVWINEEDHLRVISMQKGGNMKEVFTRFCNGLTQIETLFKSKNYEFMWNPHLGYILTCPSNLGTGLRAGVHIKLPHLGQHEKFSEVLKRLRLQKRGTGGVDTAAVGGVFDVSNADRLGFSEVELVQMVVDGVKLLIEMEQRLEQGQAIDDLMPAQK", "test": "NVS_ENZ_rabI2C: NovaScreen (NVS) Enzymatic Assay for rabbit Imidazoline 2 Central (I2C) (AID 2283228)", "in_short": "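Rabbit brain membranes, cell-free; readout by filter-based scintillation counting 1.5 hours after dosing, loss of signal vs DMSO. Initial duplicate test at 25 uM, then concentration-response with 50 uM top concentration.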", "values": [{"compound": "Cn1c(-c2ccccc2)cc(-c2ccccc2)[n+]1C", "AC50": "12 µM (active)"}, {"compound": "CCN(CC)C(=O)C(C)Oc1cccc2ccccc12", "note": "(configuration not stated)", "outcome": "inactive"}, {"compound": "CCCN(CC)CC1COC2(CCC(C(C)(C)C)CC2)O1", "note": "(configuration not stated)", "AC50": "13 µM (active)"}, {"compound": "Cc1ccc(N=CN(C)C=Nc2ccc(C)cc2C)c(C)c1", "AC50": "1.21 µM (active)"}]}, {"target": "rat Adenylate Cyclase, Forskolin Stimulated, Adcy5 (gene 64532) (UniProt Q04400)", "sequence (Q04400 whole entry, looked up)": "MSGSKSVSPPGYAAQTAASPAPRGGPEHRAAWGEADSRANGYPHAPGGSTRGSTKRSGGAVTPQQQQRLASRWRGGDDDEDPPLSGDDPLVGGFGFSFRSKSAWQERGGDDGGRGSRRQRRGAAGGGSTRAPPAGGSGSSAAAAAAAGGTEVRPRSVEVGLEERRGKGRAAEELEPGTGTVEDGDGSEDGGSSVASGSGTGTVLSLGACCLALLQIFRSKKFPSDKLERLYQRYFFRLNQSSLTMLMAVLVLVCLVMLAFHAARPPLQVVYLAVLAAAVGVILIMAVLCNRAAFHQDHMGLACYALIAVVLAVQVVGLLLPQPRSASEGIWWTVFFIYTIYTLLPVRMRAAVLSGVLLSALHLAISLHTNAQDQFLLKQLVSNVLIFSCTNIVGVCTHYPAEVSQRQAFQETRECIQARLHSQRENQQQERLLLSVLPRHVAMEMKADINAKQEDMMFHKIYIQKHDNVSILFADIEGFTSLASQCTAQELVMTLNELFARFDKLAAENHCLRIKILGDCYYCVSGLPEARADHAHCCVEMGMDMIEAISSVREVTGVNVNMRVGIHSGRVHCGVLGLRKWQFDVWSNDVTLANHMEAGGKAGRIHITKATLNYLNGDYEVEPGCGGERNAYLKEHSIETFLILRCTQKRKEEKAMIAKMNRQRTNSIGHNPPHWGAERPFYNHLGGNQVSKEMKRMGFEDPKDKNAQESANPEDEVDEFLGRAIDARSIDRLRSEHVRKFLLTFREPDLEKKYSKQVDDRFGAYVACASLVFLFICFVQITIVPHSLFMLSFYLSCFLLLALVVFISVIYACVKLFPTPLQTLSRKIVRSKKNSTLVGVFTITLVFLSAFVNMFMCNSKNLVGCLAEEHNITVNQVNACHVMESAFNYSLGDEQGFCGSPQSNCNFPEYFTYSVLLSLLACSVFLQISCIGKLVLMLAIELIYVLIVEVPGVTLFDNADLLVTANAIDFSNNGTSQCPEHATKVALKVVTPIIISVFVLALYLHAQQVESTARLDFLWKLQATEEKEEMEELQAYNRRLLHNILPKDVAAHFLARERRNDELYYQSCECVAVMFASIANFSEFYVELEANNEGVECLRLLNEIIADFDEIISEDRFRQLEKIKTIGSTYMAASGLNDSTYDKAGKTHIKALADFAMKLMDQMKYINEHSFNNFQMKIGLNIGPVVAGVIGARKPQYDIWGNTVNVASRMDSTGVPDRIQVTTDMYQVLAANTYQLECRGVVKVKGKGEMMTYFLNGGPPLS", "test": "NVS_ENZ_rACFSKBinding: NovaScreen (NVS) Enzymatic Assay for rat Adenylate Cyclase, Forskolin Stimulated (AID 2283232)", "procedure": "NVS_ENZ_rACFSKBinding is a biochemical, single-readout assay that uses extracted gene-proteins from Rat forebrain membranes in a tissue-based cell-free assay. Measurements were taken 1 hour after chemical dosing in a 48-well plate.NVS_ENZ_rACFSKBinding is one of one assay component(s) measured or calculated from the NVS_ENZ_rACFSKBinding assay. It is designed to make measurements of enzyme activity, a form of enzyme reporter, as detected with scintillation counting signals by Filter-based radiodetection technology.Data from the assay component NVS_ENZ_rACFSKBinding was analyzed into 1 assay endpoint. This assay endpoint, NVS_ENZ_rACFSKBinding, was analyzed in the positive analysis fitting direction relative to DMSO as the negative control and baseline of activity. Using a type of enzyme reporter, loss-of-signal activity can be used to understand changes in the enzymatic activity as they relate to the gene Adcy5. Furthermore, this assay endpoint can be referred to as a primary readout, because this assay has produced multiple assay endpoints where this one serves a enzymatic activity function. To generalize the intended target to other relatable targets, this assay endpoint is annotated to the lyase intended target family, where the subfamily is adenylyl cyclase.\nBinding assays used specific radioligands (tritiated, iodinated) with non-radioactive competitive displacement ligands in agonist or antagonist protocols (as indicated) and various reference compounds and inhibitors to titrate specific binding to receptors and transporters. Most enzyme assays (CYPs, kinases, phosphatases, proteases, HDACs) used recombinant protein and specific substrates (fluorescence mostly, some colorimetric and radioactive) and inhibitors, followed by a biochemical separation of substrate and product. All assays for the biochemical HTS were initially run in duplicate at a single concentration (10 uM for CYP450 assays and 25 uM for all others). […]", "values": [{"compound": "COP(=S)(OC)SCn1nnc2ccccc2c1=O", "outcome": "inactive"}, {"compound": "O=C1C2CC=CCC2C(=O)N1SC(Cl)(Cl)Cl", "note": "(configuration not stated)", "outcome": "inactive"}, {"compound": "CO/N=C(/C1=NOCCO1)c1ccccc1Oc1ncnc(Oc2ccccc2Cl)c1F", "outcome": "inactive"}]}]}
